Measurements reported in the supplement of paper PMC10849652.
The full data set covers some 8,800 targets. This sample favours those with a hit. About 0.5% of all pairs of compound and target were hits. Unmarked numbers belong to inactive results.

How the values were obtained:
Test in all cases: log2 fold change, soluble protein after heating vs DMSO (PISA); higher = thermal stabilisation; K562 lysate, 10 uM; active = over 0.2 and 3.5 SD of the protein, either way, in both replicates (recomputed)
alvocidib = compound: CN1CC[C@H](c2c(O)cc(O)c3c(=O)cc(-c4ccccc4Cl)oc23)[C@H](O)C1 [alvocidib]
How it was run: (§1)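 Thermal stability, expressed as log-two fold change relative to solvent controls, is given from duplicates. Crude K562 extract in PBS pH 7.4 with 1 mM MgCl2, at 1 mg/mL protein, was treated with 10 μM compound for 30 min and heated in aliquots for 3 min across 48°C-58°C. After pooling, adjustment to 0.5% NP-40 at 4°C and centrifugation at 21,000xg for 90 min, supernatant protein was measured by TMTpro 16plex LC-MS/MS with channel sums equalised.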

Tubastatin A = compound: CN1CCc2c(c3ccccc3n2Cc2ccc(C(=O)NO)cc2)C1 [Tubastatin A]
How it was run: as §1

[1] = compound: CNC(=O)C1=CC=CC=C1NC2=NC(=NC=C2Cl)NC3=C(C=C(C=C3)N4CCOCC4)OC
How it was run: as §1

defactinib = compound: CNC(=O)c1ccc(Nc2ncc(C(F)(F)F)c(NCc3nccnc3N(C)S(C)(=O)=O)n2)cc1 [defactinib]
How it was run: as §1

[2] = compound: CNc1nc(-c2ccc3c(N)n[nH]c3c2)cc(N2C[C@@H](C(=O)NC3CCCCC3)CC[C@H]2C)n1
How it was run: as §1

encorafenib = compound: COC(=O)N[C@@H](C)CNc1nccc(-c2cn(C(C)C)nc2-c2cc(Cl)cc(NS(C)(=O)=O)c2F)n1 [encorafenib]
How it was run: as §1

[3] = compound: COC(=O)[C@H](CCSC)NC(=O)C1=C(C=C(C=C1)NC[C@H](CS)N)C2=CC=CC=C2
How it was run: as §1

alisertib = compound: COc1cc(Nc2ncc3c(n2)-c2ccc(Cl)cc2C(c2c(F)cccc2OC)=NC3)ccc1C(=O)O [alisertib]
How it was run: as §1

[4] = compound: COc1cc2nc(-c3cc(F)ccc3O)nc(N[C@@H]3CNC[C@H]3C(C)(C)O)c2cc1OC
How it was run: as §1

gefitinib = compound: COc1cc2ncnc(Nc3ccc(F)c(Cl)c3)c2cc1OCCCN1CCOCC1 [gefitinib]
How it was run: as §1

lapatinib = compound: CS(=O)(=O)CCNCc1ccc(-c2ccc3ncnc(Nc4ccc(OCc5cccc(F)c5)c(Cl)c4)c3c2)o1 [lapatinib]
How it was run: as §1

pictilisib = compound: CS(=O)(=O)N1CCN(Cc2cc3nc(-c4cccc5[nH]ncc45)nc(N4CCOCC4)c3s2)CC1 [pictilisib]
How it was run: as §1

crizotinib = compound: C[C@@H](Oc1cc(-c2cnn(C3CCNCC3)c2)cnc1N)c1c(Cl)ccc(F)c1Cl [crizotinib]
How it was run: as §1

[5] = compound: C[C@H](C1=CC=C(C=C1)C(=O)NC2=C3C=CNC3=NC=C2)N
How it was run: as §1

duvelisib = compound: C[C@H](Nc1ncnc2nc[nH]c12)c1cc2cccc(Cl)c2c(=O)n1-c1ccccc1 [duvelisib]
How it was run: as §1

gandotinib = compound: Cc1cc(Nc2cc(CN3CCOCC3)c3nc(C)c(Cc4ccc(Cl)cc4F)n3n2)n[nH]1 [gandotinib]
How it was run: as §1

tozasertib = compound: Cc1cc(Nc2cc(N3CCN(C)CC3)nc(Sc3ccc(NC(=O)C4CC4)cc3)n2)n[nH]1 [tozasertib]
How it was run: as §1

doramapimod = compound: Cc1ccc(-n2nc(C(C)(C)C)cc2NC(=O)Nc2ccc(OCCN3CCOCC3)c3ccccc23)cc1 [doramapimod]
How it was run: as §1

bafetinib = compound: Cc1ccc(NC(=O)c2ccc(CN3CC[C@H](N(C)C)C3)c(C(F)(F)F)c2)cc1Nc1nccc(-c2cncnc2)n1 [bafetinib]
How it was run: as §1

[6] = compound: Cc1cccc(CC(=O)N2CCc3c2ccc(-c2cn(C)c4ncnc(N)c24)c3F)n1
How it was run: as §1

Sequence of UniProt Q86US8 (Q86US8 whole entry, looked up): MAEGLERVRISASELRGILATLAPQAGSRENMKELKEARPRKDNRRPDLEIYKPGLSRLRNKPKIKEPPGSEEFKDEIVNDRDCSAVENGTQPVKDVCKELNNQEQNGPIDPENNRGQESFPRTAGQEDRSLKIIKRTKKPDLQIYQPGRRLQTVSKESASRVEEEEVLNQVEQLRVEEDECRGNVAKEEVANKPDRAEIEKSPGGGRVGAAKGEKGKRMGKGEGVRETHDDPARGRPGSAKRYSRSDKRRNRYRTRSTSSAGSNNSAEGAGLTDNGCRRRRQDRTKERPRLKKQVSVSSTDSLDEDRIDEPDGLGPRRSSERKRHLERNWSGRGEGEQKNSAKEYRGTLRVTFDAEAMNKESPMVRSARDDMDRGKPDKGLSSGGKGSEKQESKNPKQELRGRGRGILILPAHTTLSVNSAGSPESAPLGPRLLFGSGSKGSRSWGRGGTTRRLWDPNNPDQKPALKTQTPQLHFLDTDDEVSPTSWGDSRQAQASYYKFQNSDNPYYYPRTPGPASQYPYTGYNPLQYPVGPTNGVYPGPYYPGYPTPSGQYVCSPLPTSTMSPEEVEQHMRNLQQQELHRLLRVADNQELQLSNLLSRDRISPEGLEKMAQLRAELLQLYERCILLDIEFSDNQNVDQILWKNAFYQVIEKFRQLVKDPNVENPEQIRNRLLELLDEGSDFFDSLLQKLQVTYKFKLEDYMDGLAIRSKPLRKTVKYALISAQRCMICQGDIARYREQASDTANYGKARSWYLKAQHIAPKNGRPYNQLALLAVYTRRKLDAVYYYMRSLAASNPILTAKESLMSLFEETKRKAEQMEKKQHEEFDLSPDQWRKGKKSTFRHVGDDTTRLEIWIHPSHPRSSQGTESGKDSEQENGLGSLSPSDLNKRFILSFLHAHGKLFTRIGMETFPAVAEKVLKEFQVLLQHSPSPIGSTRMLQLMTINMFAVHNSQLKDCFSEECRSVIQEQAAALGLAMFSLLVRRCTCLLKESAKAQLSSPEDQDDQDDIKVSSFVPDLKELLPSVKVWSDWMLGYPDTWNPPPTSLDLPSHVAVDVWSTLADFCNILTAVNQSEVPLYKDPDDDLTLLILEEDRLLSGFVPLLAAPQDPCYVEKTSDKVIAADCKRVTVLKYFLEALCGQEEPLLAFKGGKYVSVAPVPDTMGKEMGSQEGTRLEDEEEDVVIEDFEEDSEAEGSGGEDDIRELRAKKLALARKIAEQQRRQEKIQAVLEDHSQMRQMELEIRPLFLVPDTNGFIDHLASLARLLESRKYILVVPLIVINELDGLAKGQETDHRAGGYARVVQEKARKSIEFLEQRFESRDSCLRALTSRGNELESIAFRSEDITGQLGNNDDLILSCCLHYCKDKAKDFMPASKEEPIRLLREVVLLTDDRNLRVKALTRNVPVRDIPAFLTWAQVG
Sequence of UniProt Q14534 (Q14534 whole entry, looked up): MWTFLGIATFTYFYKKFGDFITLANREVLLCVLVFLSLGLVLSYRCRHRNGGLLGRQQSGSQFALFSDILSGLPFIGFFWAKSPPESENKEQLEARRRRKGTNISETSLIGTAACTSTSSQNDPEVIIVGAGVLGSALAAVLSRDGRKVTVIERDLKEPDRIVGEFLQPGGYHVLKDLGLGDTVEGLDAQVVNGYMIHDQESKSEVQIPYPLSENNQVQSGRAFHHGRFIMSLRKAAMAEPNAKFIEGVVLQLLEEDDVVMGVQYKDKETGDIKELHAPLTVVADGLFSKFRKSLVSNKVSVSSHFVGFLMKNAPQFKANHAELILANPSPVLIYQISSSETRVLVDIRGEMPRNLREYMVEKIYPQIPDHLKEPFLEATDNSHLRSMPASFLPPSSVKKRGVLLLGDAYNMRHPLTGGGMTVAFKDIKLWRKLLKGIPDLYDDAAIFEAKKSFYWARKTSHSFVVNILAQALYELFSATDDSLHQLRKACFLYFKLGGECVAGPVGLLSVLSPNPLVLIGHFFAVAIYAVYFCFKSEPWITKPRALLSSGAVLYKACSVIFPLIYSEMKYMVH
Sequence of UniProt Q13573 (Q13573 whole entry, looked up): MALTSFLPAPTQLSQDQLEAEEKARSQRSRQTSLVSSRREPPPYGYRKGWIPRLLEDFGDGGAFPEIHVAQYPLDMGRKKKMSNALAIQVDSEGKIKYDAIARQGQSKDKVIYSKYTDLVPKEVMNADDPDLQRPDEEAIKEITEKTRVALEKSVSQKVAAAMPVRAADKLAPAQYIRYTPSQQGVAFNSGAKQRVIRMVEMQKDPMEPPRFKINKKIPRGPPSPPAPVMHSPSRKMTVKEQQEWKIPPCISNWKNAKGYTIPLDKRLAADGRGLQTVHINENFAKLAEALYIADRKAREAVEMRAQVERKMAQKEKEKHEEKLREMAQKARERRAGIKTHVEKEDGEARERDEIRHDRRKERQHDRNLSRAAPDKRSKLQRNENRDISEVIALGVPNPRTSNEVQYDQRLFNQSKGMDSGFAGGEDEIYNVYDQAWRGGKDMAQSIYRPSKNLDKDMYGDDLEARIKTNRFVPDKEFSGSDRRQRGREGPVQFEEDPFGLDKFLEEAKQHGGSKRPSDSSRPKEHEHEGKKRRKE
Sequence of UniProt Q96BD8 (Q96BD8 whole entry, looked up): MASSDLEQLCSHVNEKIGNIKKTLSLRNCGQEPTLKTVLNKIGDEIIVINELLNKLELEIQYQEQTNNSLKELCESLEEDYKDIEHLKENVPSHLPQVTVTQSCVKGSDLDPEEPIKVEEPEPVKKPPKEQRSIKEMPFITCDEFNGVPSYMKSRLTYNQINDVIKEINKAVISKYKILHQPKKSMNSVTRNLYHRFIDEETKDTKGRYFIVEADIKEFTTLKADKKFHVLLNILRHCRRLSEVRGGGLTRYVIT
Sequence of UniProt Q8NHG7 (Q8NHG7 whole entry, looked up): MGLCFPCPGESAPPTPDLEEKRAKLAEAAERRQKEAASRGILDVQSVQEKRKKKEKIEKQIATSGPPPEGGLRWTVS
Sequence of UniProt Q9BXP5 (Q9BXP5 whole entry, looked up): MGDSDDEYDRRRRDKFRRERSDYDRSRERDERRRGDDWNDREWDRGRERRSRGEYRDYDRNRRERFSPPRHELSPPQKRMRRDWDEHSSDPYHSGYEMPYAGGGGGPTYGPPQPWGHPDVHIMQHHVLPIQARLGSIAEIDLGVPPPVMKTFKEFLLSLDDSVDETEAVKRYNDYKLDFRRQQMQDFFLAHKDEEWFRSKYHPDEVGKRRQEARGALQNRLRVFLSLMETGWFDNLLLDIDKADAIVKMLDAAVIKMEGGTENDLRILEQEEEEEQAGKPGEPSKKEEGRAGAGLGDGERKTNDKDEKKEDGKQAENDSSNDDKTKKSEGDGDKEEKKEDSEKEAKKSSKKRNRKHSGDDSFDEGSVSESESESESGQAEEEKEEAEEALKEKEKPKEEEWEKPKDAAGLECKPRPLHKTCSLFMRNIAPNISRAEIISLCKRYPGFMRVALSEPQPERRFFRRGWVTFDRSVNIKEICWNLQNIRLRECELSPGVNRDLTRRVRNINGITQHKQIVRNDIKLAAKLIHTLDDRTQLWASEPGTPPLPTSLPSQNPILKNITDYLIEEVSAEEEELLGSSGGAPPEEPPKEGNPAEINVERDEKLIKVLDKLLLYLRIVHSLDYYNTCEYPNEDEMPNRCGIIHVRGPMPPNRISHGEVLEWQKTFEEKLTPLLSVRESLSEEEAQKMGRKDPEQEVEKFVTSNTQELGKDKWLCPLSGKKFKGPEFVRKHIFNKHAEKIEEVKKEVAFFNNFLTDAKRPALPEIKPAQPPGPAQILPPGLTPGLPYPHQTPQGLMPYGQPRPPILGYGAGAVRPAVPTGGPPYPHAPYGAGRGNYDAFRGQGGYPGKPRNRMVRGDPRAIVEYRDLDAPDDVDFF
Sequence of UniProt Q15633 (Q15633 whole entry, looked up): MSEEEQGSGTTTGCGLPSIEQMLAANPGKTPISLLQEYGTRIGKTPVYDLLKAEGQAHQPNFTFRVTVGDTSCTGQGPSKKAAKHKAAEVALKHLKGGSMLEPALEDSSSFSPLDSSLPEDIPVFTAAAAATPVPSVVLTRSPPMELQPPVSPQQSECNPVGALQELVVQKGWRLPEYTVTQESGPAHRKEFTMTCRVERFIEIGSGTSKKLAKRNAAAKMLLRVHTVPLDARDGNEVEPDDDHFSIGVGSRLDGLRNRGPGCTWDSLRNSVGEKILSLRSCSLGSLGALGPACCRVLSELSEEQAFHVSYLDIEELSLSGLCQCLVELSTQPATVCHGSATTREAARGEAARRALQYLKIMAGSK
Sequence of UniProt Q13242 (Q13242 whole entry, looked up): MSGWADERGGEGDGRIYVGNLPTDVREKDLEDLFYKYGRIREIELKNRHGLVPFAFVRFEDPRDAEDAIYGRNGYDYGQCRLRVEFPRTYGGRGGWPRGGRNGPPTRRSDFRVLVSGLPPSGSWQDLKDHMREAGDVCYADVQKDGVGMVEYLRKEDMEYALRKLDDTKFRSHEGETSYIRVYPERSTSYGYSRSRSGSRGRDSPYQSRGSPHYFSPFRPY
Sequence of UniProt O00506 (O00506 whole entry, looked up): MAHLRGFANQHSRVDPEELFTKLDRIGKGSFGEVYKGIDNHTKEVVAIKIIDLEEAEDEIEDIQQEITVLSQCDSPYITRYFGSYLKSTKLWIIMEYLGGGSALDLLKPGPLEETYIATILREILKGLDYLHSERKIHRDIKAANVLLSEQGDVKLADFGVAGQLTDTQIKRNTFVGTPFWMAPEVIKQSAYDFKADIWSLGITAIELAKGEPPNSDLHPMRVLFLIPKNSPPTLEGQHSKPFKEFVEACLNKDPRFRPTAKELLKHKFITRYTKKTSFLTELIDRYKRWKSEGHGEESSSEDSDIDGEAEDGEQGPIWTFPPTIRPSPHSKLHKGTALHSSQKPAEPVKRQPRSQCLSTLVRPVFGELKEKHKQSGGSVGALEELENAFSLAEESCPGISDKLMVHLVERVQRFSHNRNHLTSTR
Sequence of UniProt P62318 (P62318 whole entry, looked up): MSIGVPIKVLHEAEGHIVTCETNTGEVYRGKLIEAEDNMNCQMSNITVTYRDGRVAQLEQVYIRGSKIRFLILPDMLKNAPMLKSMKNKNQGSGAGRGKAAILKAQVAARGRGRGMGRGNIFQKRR

Target	log2 fold change (alvocidib)	log2 fold change (Tubastatin A)	log2 fold change [1]	log2 fold change (defactinib)	log2 fold change [2]	log2 fold change (encorafenib)	log2 fold change [3]	log2 fold change (alisertib)	log2 fold change [4]	log2 fold change (gefitinib)	log2 fold change (lapatinib)	log2 fold change (pictilisib)	log2 fold change (crizotinib)	log2 fold change [5]	log2 fold change (duvelisib)	log2 fold change (gandotinib)	log2 fold change (tozasertib)	log2 fold change (doramapimod)	log2 fold change (bafetinib)	log2 fold change [6]
TARBP2 (UniProt Q15633)	0.016	-0.147	0.038	0.017	-0.026	0.037	0.072	-0.039	0.008	-0.01	0.035	-0.098	-0.092	0.001	0.07	-0.08	-0.057	0.028	-0.028	0.022
SNW1 (UniProt Q13573)	0.023	0.051	0.02	0.006	0.073	0.02	-0.119	0.014	-0.003	-0.03	0.019	-0.002	0.002	0.155	-0.018	-0.037	-0.01	-0.002	-0.002	-0.007
SRSF9 (UniProt Q13242)	-0.021	-0.165	0.002	-0.054	-0.044	0	-0.084	-0.013	-0.017	-0.022	0.014	0.046	0.006	-0.019	0.011	-0.003	0.019	0.085	-0.028	0.053
SQLE (UniProt Q14534)	0.003	0.377 (active)	0.018	-0.009	-0.022	0.002	0.437 (active)	0.059	-0.015	-0.045	-0.056	-0.04	-0.057	-0.025	-0.057	-0.028	0.068	-0.035	-0.047	0.031
TANK (UniProt Q92844)	0.066	-0.043	0.25	0.044	0.068	-0.006	-0.309 (active)	-0.006	-0.024	-0.047	0.038	-0.03	0.27	0.021	-0.026	0.141	0.108	-0.038	0.023	-0.162
SNCA (UniProt P37840)	-0.094	0.172	0.028	-0.019	0.269	-0.026	0.204	-0.021	0.117	0.089	0.137	-0.014	0.127	-0.101	-0.005	0.456 (active)	0.016	0.196	0.098	0.073
SRRT (UniProt Q9BXP5)	0.014	-0.195	0.008	-0.013	-0.02	0.024	0.202	0.03	-0.01	0.009	0.005	-0.029	-0.055	0.059	-0.007	-0.072	0.032	0.066	-0.023	-0.018
STK25 (UniProt O00506)	-0.016	-0.093	0.023	0.147	-0.023	0.025	-0.04	-0.007	0.036	-0.065	-0.058	-0.041	0.008	-0.036	-0.055	0.18	0.033	-0.081	0.001	0.005
SNRPD3 (UniProt P62318)	-0.121	0.014	-0.003	-0.046	-0.068	-0.014	0.027	0.017	0.022	0.052	-0.027	-0.06	0.008	-0.233 (active)	0.052	0.102	0.028	0.014	0.069	0.11
STK11IP (UniProt Q8N1F8)	0.013	-0.005	-0.025	0.041	-0.014	0.053	0.062	-0.026	0.025	0.069	0.022	0.012	-0.022	0.004	-0.052	-0.019	-0.014	0.037	-0.008	0.036
SKA1 (UniProt Q96BD8)	-0.046	-0.064	0.001	0.015	-0.008	0.129	-0.055	-0.017	0.017	-0.006	0.001	0.043	0.009	-0.032	0.042	0.001	0.086	0.037	-0.029	0.024
SLC19A1 (UniProt P41440)	-0.106	0.047	0.025	0.01	0.037	0.011	-0.018	-0.005	0.039	0.026	-0.055	0.005	-0.002	-0.203 (active)	-0.037	0.148	-0.021	0.004	-0.053	0.07
SMG6 (UniProt Q86US8)	-0.067	-0.062	-0.112	-0.027	-0.059	0.148	-0.01	-0.044	0.008	-0.069	0.009	-0.032	0.028	-0.097	-0.1	0.025	-0.096	0.051	-0.049	0.039
STUB1 (UniProt Q9UNE7)	-0.012	-0.193	0.003	-0.029	0.026	-0.025	0.135	0.003	0.007	-0.003	-0.01	-0.012	-0.035	0.004	-0.01	-0.073	-0.006	0.019	-0.054	0.05
SPC25 (UniProt Q9HBM1)	-0.015	0.009	0.024	-0.017	-0.014	0.034	0.014	-0.008	-0.043	-0.011	0.029	0.029	0.001	-0.01	-0.021	-0.007	-0.013	-0.005	-0.031	0.011
SVIP (UniProt Q8NHG7)	-0.014	0.028	-0.017	0.025	0.098	-0.042	-0.055	0.05	-0.039	-0.099	0.005	-0.03	-0.037	0.027	-0.013	0.01	0.037	0.021	-0.008	0.032
